Beta cell apopt – inhibitors of cytokine-induced beta cell apoptosis, primary screen, luminescence; protection from apoptosis, % (concentration not given with the values); INS-1E cytokine-induced death, ATP luminescence, 48 h; percent of positive-control rescue, neutral wells zero; 300,000 compounds, 0.8% hits; AID 435005, 2010;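 active = Every replicate reaches about 75%, or at least half do and their mean reaches it too, limit read from the data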;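 note: higher means more ATP so stronger rescue from cytokine killing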
CSC inhib – cancer stem cell viability inhibitors, primary screen, luminescence. cancer stem cell-like cells viability. inhibition, % at 7.5 µM. AID 2717, 2010. 300,000 compounds, 1.1% hits; in the data active = inhibition above about 75%; tested in HMLE shEcad cells
SKKanGAS inh – S. pyogenes SKKanGAS growth inhibitors in kanamycin, primary screen, streptokinase expression inhibitor project, SKKanGAS strain, BacTiter-Glo luminescence. 6 h. inhibition, % at 7.5 µM. 300,000 compounds, 1.3% hits. AID 1662, 2009;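 active = mean replicate score, as percent of positive control median, at least 50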;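 note: strain carries kanamycin resistance gene driven by streptokinase promoter and grows in 40 µg/ml kanamycin; loss of luminescence reflects streptokinase promoter inhibition or plain growth inhibition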
GRIN3A LBD mod – binders of NR3A ligand-binding domain, primary screen, biophysical, differential scanning fluorimetry, uHTS. Glutamate receptor ionotropic, NMDA 3A (GRIN3A) ligand-binding domain. Tm shift relative to glycine control, % at 25 µM. 340,000 compounds, 2.5% hits. NR3A LBD differential scanning fluorimetry, Tm shift; 0% = protein alone, 100% = glycine-bound protein;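 active = melting temperature shift of at least 10% of the positive control shift, at one fixed dose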
Mdm2-MdmX inh – inhibitors of human Mdm2-MdmX association, primary screen, cell-based, luminescence, split luciferase, SaOS-2, uHTS. Protein Mdm4 (Homo sapiens) + E3 ubiquitin-protein ligase Mdm2 (Homo sapiens), …. 330,000 compounds, 3% hits. SaOS-2 split-luciferase Mdm2/MdmX complementation. inhibition, % at 8 µM;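 active = inhibition of at least 50% at 8 µM in the primary screen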
Target sequence (O15151 whole entry, looked up): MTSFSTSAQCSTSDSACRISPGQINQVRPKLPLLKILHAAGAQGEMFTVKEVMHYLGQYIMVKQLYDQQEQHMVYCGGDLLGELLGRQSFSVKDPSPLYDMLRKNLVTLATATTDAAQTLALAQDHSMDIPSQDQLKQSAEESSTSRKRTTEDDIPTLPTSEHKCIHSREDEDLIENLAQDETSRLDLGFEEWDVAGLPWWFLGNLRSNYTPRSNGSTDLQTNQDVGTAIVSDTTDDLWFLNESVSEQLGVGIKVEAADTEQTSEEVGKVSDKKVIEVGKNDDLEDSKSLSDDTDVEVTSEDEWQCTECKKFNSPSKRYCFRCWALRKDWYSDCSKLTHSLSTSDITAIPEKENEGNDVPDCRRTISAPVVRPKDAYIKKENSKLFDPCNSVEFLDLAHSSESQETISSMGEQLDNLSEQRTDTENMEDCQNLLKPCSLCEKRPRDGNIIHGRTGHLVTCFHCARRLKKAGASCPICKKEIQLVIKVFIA
Target sequence (Q00987 whole entry, looked up): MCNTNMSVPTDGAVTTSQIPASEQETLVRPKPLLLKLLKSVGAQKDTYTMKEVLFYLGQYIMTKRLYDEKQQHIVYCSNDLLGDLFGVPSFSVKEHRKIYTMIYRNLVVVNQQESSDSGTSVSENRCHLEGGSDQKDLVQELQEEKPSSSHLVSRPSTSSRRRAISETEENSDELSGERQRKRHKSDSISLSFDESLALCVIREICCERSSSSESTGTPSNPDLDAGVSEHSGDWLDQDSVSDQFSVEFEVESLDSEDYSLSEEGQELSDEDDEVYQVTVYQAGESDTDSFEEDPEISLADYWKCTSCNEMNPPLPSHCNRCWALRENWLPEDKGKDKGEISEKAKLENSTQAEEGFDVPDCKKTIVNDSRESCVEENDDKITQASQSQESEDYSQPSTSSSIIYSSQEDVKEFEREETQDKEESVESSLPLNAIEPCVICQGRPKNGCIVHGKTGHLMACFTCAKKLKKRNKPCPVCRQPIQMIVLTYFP
MPTP block – mitochondrial permeability transition pore inhibitors, primary screen, biochemical, isolated mouse mitochondria, absorbance | 360,000 compounds, 1.4% hits | Ca2+ swelling absorbance, 30 min | inhibition, % at 10 µM;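 active = inhibition of 50% or more, scaled per plate between neutral and stimulator controls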
Mdm2 MdmX conf – Mdm2-MdmX complex disruptors, retested hits, confirmation, luminescence, single concentration | inhibition, % at 8 µM | Mdm2-MdmX binding, luminescent assay | shares compounds with Mdm2-MdmX inh | 10,000 compounds, 55% hits; in the data active = inhibition above about 40%
Full FLuc ctr – full-length luciferase signal inhibition, confirmation, counter-screen for Mdm2/MdmX interaction inhibitor project, cell-based, single concentration, SaOS-2 | inhibition, % at 8 µM | shares compounds with Mdm2-MdmX inh | 6,200 compounds, 77% hits | SaOS-2 full-length luciferase counterscreen, luminescence | AID 504607, 2011;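 active = mean inhibition at 8 µM reaching about 37%, which flags the compound as non-specific, limit read from the data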;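 note: p53-null SaOS-2 cells with luciferase driven by a doxycycline-inducible promoter; compound on cells about two nights before reading with doxycycline added after day one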
Hits are given with their value. This is a sample that favours compounds with a hit; in the whole collection about 6.9% have one here.

`COc1ccc(OC)c(C(=O)NC(CC(N)=O)c2ccc(NCCOc3ccccc3)c([N+](=O)[O-])c2)c1` (stereo not given) gave Beta cell apopt inactive, CSC inhib inactive, SKKanGAS inh inactive, GRIN3A LBD mod inactive, Mdm2-MdmX inh inactive and MPTP block inactive.
`COc1ccc(Cn2c(SCc3ccc(C)cc3)nc3cc(OC)c(OC)cc3c2=N)cc1Cl` gave Beta cell apopt 110, CSC inhib 103, SKKanGAS inh 102, GRIN3A LBD mod inactive, Mdm2-MdmX inh 94, MPTP block inactive, Mdm2 MdmX conf 100 and Full FLuc ctr 51.
`Cc1cccc(C(=O)Nc2ccc(NC(=O)c3cccc(C)c3)cc2)c1` gave MPTP block inactive.
Screening O=C(NNc1ncnc2sccc12)c1ccc(Cl)cc1 returned Beta cell apopt inactive, CSC inhib inactive, SKKanGAS inh inactive, GRIN3A LBD mod inactive, Mdm2-MdmX inh inactive and MPTP block inactive.
`CCN(CC)S(=O)(=O)c1cc(NC(=O)CSc2nc3c(cc2C#N)C(=O)CC(C)(C)C3)ccc1C` gave Beta cell apopt inactive, CSC inhib inactive, SKKanGAS inh inactive, GRIN3A LBD mod inactive, Mdm2-MdmX inh 67, MPTP block inactive, Mdm2 MdmX conf 63 and Full FLuc ctr 45.
COc1cccc(NC(=O)CN(C)C(=O)CCNC(=O)c2ccccc2OC)c1 was read as GRIN3A LBD mod inactive and MPTP block inactive.
`COc1ccc(C(=O)OCC(=O)c2c[nH]c3ccccc23)cc1OC` gave Beta cell apopt inactive, GRIN3A LBD mod inactive, Mdm2-MdmX inh inactive and MPTP block inactive.
`O=C(N/N=C/c1cccc2ccccc12)c1n[nH]c2c1CCCC2` gave Beta cell apopt inactive, CSC inhib inactive, SKKanGAS inh inactive, GRIN3A LBD mod inactive, Mdm2-MdmX inh 66, MPTP block inactive, Mdm2 MdmX conf 65 and Full FLuc ctr 85.
For Cc1cc2ccccn2c1C(=O)c1ccc(NN)c([N+](=O)[O-])c1 the results were Beta cell apopt inactive, CSC inhib inactive, SKKanGAS inh inactive, GRIN3A LBD mod inactive, Mdm2-MdmX inh 61.7, MPTP block inactive and Mdm2 MdmX conf inactive.
Cc1ccc2cc(CCNS(=O)(=O)c3ccc(Br)cc3)c(=O)[nH]c2c1C was read as Beta cell apopt inactive, SKKanGAS inh inactive, GRIN3A LBD mod inactive, Mdm2-MdmX inh inactive and MPTP block inactive.
CCOC(=O)C1CCN(C(=O)c2cccc(NS(=O)(=O)c3ccc(F)c(F)c3)c2)CC1 was read as Beta cell apopt inactive, CSC inhib inactive, SKKanGAS inh inactive, GRIN3A LBD mod inactive, Mdm2-MdmX inh inactive and MPTP block inactive.
`CN1CCN(C(c2ccccc2)c2ccccc2)CC1` gave Beta cell apopt inactive, CSC inhib inactive, GRIN3A LBD mod inactive, Mdm2-MdmX inh inactive and MPTP block inactive.
COc1ccc(CCn2c(NN)nc3c2c(=O)[nH]c(=O)n3C)cc1 was read as Beta cell apopt inactive, CSC inhib inactive, SKKanGAS inh inactive, GRIN3A LBD mod inactive, Mdm2-MdmX inh 57, MPTP block inactive, Mdm2 MdmX conf 50 and Full FLuc ctr 67.
Screening CCN1C(=O)[C@@H]2[C@@H](c3ccc(-c4ccc(Cl)c(Cl)c4)c(OC)c3)N3CCC[C@@]3(C(=O)OC)[C@@H]2C1=O returned Beta cell apopt inactive, CSC inhib inactive, GRIN3A LBD mod inactive, Mdm2-MdmX inh 67, MPTP block inactive and Mdm2 MdmX conf inactive.
`Cc1cccc(NS(=O)(=O)c2ccc(NC(=O)CN(c3cc([N+](=O)[O-])ccc3C)S(C)(=O)=O)cc2)c1` gave Beta cell apopt 111, CSC inhib 96, SKKanGAS inh inactive, GRIN3A LBD mod 22, Mdm2-MdmX inh 55, MPTP block inactive, Mdm2 MdmX conf 49 and Full FLuc ctr 52.
Screening Cc1ccc(NCc2nnc(SCC(=O)c3ccc4c(c3)OCCO4)o2)c(C)c1 returned SKKanGAS inh inactive, GRIN3A LBD mod inactive, Mdm2-MdmX inh 57, MPTP block inactive and Mdm2 MdmX conf inactive.
O=C(COC(=O)c1cn(-c2ccccc2)nc1-c1ccc(F)cc1)Nc1ncc(Cl)cc1Cl was read as Beta cell apopt inactive, CSC inhib inactive, SKKanGAS inh inactive, GRIN3A LBD mod inactive, Mdm2-MdmX inh inactive and MPTP block inactive.
Screening COc1ccccc1Nc1nc(NCCC(C)C)nc(N)c1[N+](=O)[O-] returned Beta cell apopt inactive, CSC inhib inactive, SKKanGAS inh inactive, GRIN3A LBD mod inactive, Mdm2-MdmX inh 53, MPTP block inactive, Mdm2 MdmX conf 41 and Full FLuc ctr 80.
`Cc1cc(C(=O)Nc2c(F)cc(F)cc2Br)n(-c2ccccc2)n1` gave Beta cell apopt inactive, CSC inhib inactive, SKKanGAS inh inactive, GRIN3A LBD mod inactive, Mdm2-MdmX inh inactive and MPTP block inactive.
`CC1Cc2cc(S(=O)(=O)N3CCC(C(=O)Nc4ccccn4)CC3)ccc2N1C(=O)C1CCC1` (stereo not given) gave Beta cell apopt inactive, CSC inhib inactive, SKKanGAS inh inactive, GRIN3A LBD mod inactive, Mdm2-MdmX inh inactive and MPTP block inactive.
Cc1cc(NC(=O)c2c(F)cccc2F)n(-c2nc3ccccc3[nH]2)n1 was read as Beta cell apopt inactive, CSC inhib inactive, SKKanGAS inh inactive, GRIN3A LBD mod inactive, Mdm2-MdmX inh 53, MPTP block inactive and Mdm2 MdmX conf inactive.
O=C(CCN1C(=O)/C(=C/c2ccc(F)cc2)SC1=S)N[C@@H](CO)Cc1ccccc1 was read as Beta cell apopt inactive, CSC inhib inactive, SKKanGAS inh inactive, GRIN3A LBD mod inactive, Mdm2-MdmX inh 82, MPTP block inactive, Mdm2 MdmX conf 61 and Full FLuc ctr 37.
`Cc1ccc(S[C@@H](CCN2CC[C@H](C)CCC2=O)c2ccccc2)cc1` gave Beta cell apopt inactive, CSC inhib inactive, SKKanGAS inh inactive, GRIN3A LBD mod inactive, Mdm2-MdmX inh inactive and MPTP block inactive.
Cc1ccc2ncnc(Nc3ccccc3)c2c1 was read as Beta cell apopt inactive, CSC inhib inactive, SKKanGAS inh inactive, GRIN3A LBD mod inactive, Mdm2-MdmX inh inactive and MPTP block inactive.
For CCN(CC)CCN(CC(=O)Nc1c(C)cc(C)cc1C)C(=O)c1ccccc1 the results were CSC inhib inactive, SKKanGAS inh inactive, GRIN3A LBD mod inactive, Mdm2-MdmX inh inactive and MPTP block inactive.
